The record followed here is ChEMBL document CHEMBL4888484, “Replenishing the malaria drug discovery pipeline: Screening and hit evaluation of the MMV Hit Generation Library 1 (HGL1) against asexual blood stage Plasmodium falciparum ,using a nano luciferase reporter read-out” (2022).

In all, about 150,000 compounds went through this assay and about 540 (0.36%) showed an effect of 50% or more. This excerpt belongs to a sample that is enriched for strong results.

The test system of this experiment is Plasmodium falciparum. Nature of the experiment: Primary screen in NF54 nanoGlo assay, in single point, at 2uM, 72h; a lower Z score goes with more inhibition. The class given is functional, Erythrocyte. The settings on record: timepoint 72 hour.
As to `CCN(CC)CCN(CC)C(=O)c1cccc(-c2ccc(C)nc2N)c1`, the “% Inhibition” value is listed as -7% and the Z score is reported as 0.71.

In the case of `O=c1[nH]nc(-c2ccc(Cl)cc2)c2cn(-c3ccc(Cl)cc3)nc12`, the “% Inhibition” value is listed as -14% and the Z score is 1.65.

Regarding `Cc1ncsc1CCN(C)CCn1cc[nH]c1=O`, the “% Inhibition” value worked out at -15% and the Z score is recorded as 3.22.

As for `CC(C)N(CC(=O)Nc1nccs1)Cc1ccccn1`, the “% Inhibition” value was found to be 65% and the Z score is -10.08.

Consider `Cc1ccc2c(c1)C(=O)N1CCCC1C(=O)N2CC(=O)NCC1CCCO1` (stereo not given), for which the “% Inhibition” value is -1% and the Z score is on record as 0.1.

Take `CN(C)C1(CNc2ncc(F)cn2)CCCC1`: the “% Inhibition” value was -3% and the Z score worked out at 0.48.

`Cc1cc(C(=O)N(CC2CCC2)CC(F)(F)F)[nH]n1`: the “% Inhibition” value is given as -10% and the Z score is 1.63.

Consider `Cc1ccn2c(CN3CCN([C@H]4CCN(Cc5ccccc5)C4)CC3)c(C)nc2c1`, for which the “% Inhibition” value was 57% and the Z score is listed as -7.67.

As for `O=C(Nc1ccnn1C1CCC1)c1ccc(-c2cn[nH]c2)cn1`, the “% Inhibition” value is reported as -10% and the Z score turned out to be 1.42.

As to `O=C(CNC(=O)OCc1ccccc1)Nc1ccc(F)cc1`, the “% Inhibition” value is 37% and the Z score came to 2.05.

As for `Cc1ccc(C(=O)c2nocc2C(=O)c2cccnc2)cc1`, the “% Inhibition” value is on record as 1% and the Z score is on record as -0.19.

Turning to `Cc1ccc(S(=O)(=O)Nc2ccc(C)n(CC(=O)NCC(C)C)c2=O)cc1`, the “% Inhibition” value was -22% and the Z score is recorded as 3.01.

Turning to `Cn1ccnc1CN(Cc1cccnc1)C1CCCCCC1`, the “% Inhibition” value is on record as 2% and the Z score amounted to -0.44.

As for `Cc1ccc2c(c1)c1c(n2CCc2ccncc2)CCCN(C)C1`, the “% Inhibition” value stood at 4% and the Z score was -0.46.

Regarding `O=C(c1ccccc1F)N1CCN(C(=O)c2nnn3c2CO[C@H](c2ccc(Cl)cc2)C3)CC1`, the “% Inhibition” value is recorded as -24% and the Z score was 2.19.

Consider `C[C@H](NC(=O)c1cc(C(F)(F)F)n[nH]1)c1n[nH]c(N)n1`, for which the “% Inhibition” value is listed as -2% and the Z score is reported as 0.47.

Take `Cc1c(-c2nn(-c3nc(C4CC4)cc(C(F)(F)F)n3)c(-c3cnn(C)c3C)c2Cl)cnn1C`: the “% Inhibition” value came out at 76% and the Z score is recorded as -8.32.

As for `CCc1nc2cc(N3CCC(C(=O)N[C@@H](C)CC)CC3)cnc2nc1CC`, the “% Inhibition” value amounted to -9% and the Z score was 1.42.

With `O=C(c1ccc(-c2cn(-c3ccccc3)cn2)cc1)N1CCOC[C@@H](O)C1`, the “% Inhibition” value is listed as 5% and the Z score is given as -0.8.

Turning to `Cc1ccc(C(=O)Nc2ccc(N3CCCN(C(=O)C4CCCC4)CC3)c(C(=O)N3CCCCC3)c2)cc1`, the “% Inhibition” value turned out to be -4% and the Z score amounted to 0.58.

As to `FC(F)(F)[C@H]1CCCN(c2nc(-c3cccnc3)nc3ccccc23)C1`, the “% Inhibition” value is given as 8% and the Z score stood at -0.64.

With `Cc1nc(C(F)(F)F)c(CN(C)C[C@H]2CCOC2)s1`, the “% Inhibition” value is listed as -8% and the Z score was 1.25.

`COc1cc(OC)cc(-c2c3c(O)nn(C(C)C)c3nc3[nH]c(=O)n(C)c23)c1`: the “% Inhibition” value is -3% and the Z score was 0.3.

With `Cc1ccc2[nH]c(-c3cc4n(n3)CCN(C(=O)N3CCN(C)CC3)C4)nc2c1`, the “% Inhibition” value came to -6% and the Z score is reported as 0.7.

For `Cc1ccc(N(C)C(C)C)c(C(=O)NC[C@H]2CCC3(CCOCC3)O2)c1`, the “% Inhibition” value was -1% and the Z score is on record as 0.19.

Turning to `O=C(NCC1CC1)c1ccc2[nH]c3c(c2c1)CCCCC3`, the “% Inhibition” value is -12% and the Z score is recorded as 1.65.

For `OCc1ccnc(-c2cc(O)cc(CC[C@H]3CCCCN3)c2)c1`, the “% Inhibition” value is listed as -3% and the Z score is 0.48.

For `CCn1nnc2cc(C(=O)N3CCN(C(c4ccccc4)c4ccccc4)CC3)ccc21`, the “% Inhibition” value is given as 32% and the Z score amounted to -3.63.

Consider `O=C(N[C@H]1CCS(=O)(=O)C1)c1cccc(Oc2cccc(C(F)(F)F)c2)c1`, for which the “% Inhibition” value is recorded as -25% and the Z score is recorded as 2.94.

For the compound `Cc1nc(-n2cnnc2)ccc1-c1cc(O)cc(CC[C@H]2CCCCN2)c1`, the “% Inhibition” value is recorded as -7% and the Z score is 0.8.

As for `CC(C)CC[C@@H](CCNCc1ccccn1)c1ccc(Cl)cc1`, the “% Inhibition” value was found to be 25% and the Z score is given as -3.14.

For `COc1cccc(NC(=O)Cc2c(C)nn(-c3nc(-c4ccc(C)cc4)cs3)c2C)c1`, the “% Inhibition” value is given as -13% and the Z score turned out to be 1.45.

On to `Cc1ccccc1C(=O)N1C(C(=O)NC(C)c2ccccc2)COC12CCN(C(=O)CC(C)(C)C)CC2` (stereo not given), for which the “% Inhibition” value was -5% and the Z score was found to be 0.47.

In the case of `Cc1cc(=O)[nH]c(-n2nc(C3CC3)cc2NC(=O)C(c2ccccc2)c2ccccc2)n1`, the “% Inhibition” value was 86% and the Z score is reported as -11.5.

`Cc1cc(NC(=O)c2cccc(-n3ccnn3)c2)nc(=O)[nH]1`: the “% Inhibition” value was determined as -14% and the Z score is listed as 2.12.

Turning to `O=C1NC(c2ccc(NC(=O)c3cccc4ccccc34)cc2)(c2ccc(NC(=O)c3cccc4ccccc34)cc2)c2ccccc21`, the “% Inhibition” value was 23% and the Z score was found to be -3.32.

For the compound `CCn1cnc2c(-c3ccccc3)cn(CC(=O)NCc3ccco3)c2c1=O`, the “% Inhibition” value is -9% and the Z score is 1.31.

Turning to `COc1ccccc1Nc1c2c(nc3ccc(NC(=O)c4ccc5c(c4)OCO5)cc13)CCCC2`, the “% Inhibition” value worked out at 2% and the Z score was -0.26.

As for `O=C(N[C@H]1CCN(c2cnccn2)C[C@@H]1O)c1ccc2c(c1)OCO2`, the “% Inhibition” value is given as 0% and the Z score is 0.01.

Take `Cc1ccc(-c2cc(O)cc(CC[C@H]3CCCCN3)c2)c(C)n1`: the “% Inhibition” value came out at 61% and the Z score is -8.76.
